Only some compounds are listed: those with a hit (about 5% of all), similar ones and a draw of the others.
PREPL inh: human PREPL enzyme inhibition; Q4J6C6; recombinant PREPL, fluorescence polarization activity-based probe; inhibition, % at 5.96 µM; hit rate 0.68% among 320,000; AID 2751; in the data active = inhibition above about 43%
CHT PAM: allosteric activators of human choline transporter CHT | CHT-expressing cells, membrane potential dye, choline EC20; active compounds read high; LV-AA mutant CHT in HEK293 cells | B-score at 10 µM | AID 488977 | Q9GZV3 | hit rate 0.49% among 310,000;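 active = initial fluorescence not abnormally high and integrated response B-score, plate-corrected, over 3 SD above library mean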
Target sequence (Q9GZV3 whole entry, looked up): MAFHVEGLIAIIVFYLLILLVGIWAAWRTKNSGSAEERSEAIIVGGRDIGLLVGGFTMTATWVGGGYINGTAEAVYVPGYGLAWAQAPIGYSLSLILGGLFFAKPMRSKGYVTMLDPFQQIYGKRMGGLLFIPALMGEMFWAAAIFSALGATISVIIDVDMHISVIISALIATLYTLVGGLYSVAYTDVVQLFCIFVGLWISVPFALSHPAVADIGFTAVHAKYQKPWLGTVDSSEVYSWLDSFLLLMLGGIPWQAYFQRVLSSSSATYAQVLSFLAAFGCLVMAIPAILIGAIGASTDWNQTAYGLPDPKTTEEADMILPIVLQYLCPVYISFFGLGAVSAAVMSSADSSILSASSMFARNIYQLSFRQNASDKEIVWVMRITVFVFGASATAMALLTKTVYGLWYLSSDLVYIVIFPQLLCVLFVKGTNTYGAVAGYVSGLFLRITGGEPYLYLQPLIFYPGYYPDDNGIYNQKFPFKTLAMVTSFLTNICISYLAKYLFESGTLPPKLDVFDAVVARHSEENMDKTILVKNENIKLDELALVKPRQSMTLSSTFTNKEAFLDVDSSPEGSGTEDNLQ
ALR inh: inhibitors of human sulfhydryl oxidase ALR | P55789 | purified ALR, DTT oxidation, H2O2 HRP-luminol luminescence | inhibition, % (concentration not given with the values) | hit rate 3.8% among 290,000 | AID 485317;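 active = mean replicate inhibition above about 79%, with every replicate also reaching it, limit read from the data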
AI-2 QS mod: modulates the Vibrio harveyi AI-2 quorum sensing system. Vibrio harveyi JMH597 AI-2 luminescence/OD600 ratio, 9 h; active compounds read low; strain lacks LuxN and CqsS sensors; 0 = neutral-control median. activity change, % at 7.5 µM. hit rate 0.4% among 300,000. AID 2094; in the data active = activity change below about -75%, passing the limit was not always enough;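 note: luminescence divided by OD600 gain over 9 h not by final OD600 alone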
CHT inh: inhibitors of human choline transporter CHT | Q9GZV3 | CHT-expressing cells, membrane potential dye, choline response; active compounds read low | B-score at 10 µM | hit rate 0.86% among 310,000;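 active = B-score over 3 SD under the library average, and starting fluorescence ratio not unusually high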;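 note: choline stimulus applied at its EC90 after an EC20 pre-addition; B-score computed on integrated fluorescence ratio after choline addition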
CHT inh conf: confirmation of human choline transporter CHT inhibitors. hit rate 70% among 2,400. CHT activity remaining % of control (active compounds read low), % at 10 µM. shares compounds with CHT inh. CHT-expressing cells, choline membrane potential dye; LV-to-AA substituted CHT, HEK293 cells. AID 493221;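 active = choline transporter activity left, mean of duplicates at 10 µM, below buffer-only control mean minus 3 SD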;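 note: depolarization triggered by choline at its EC90 following an EC20 pre-addition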
HEK293 CHT ctr: CHT inhibitor counter-screen hit in parental HEK293 cells; hit rate 4% among 2,400; membrane potential dye, choline response; active = decrease or increase beyond buffer ±3SD; membrane potential ratio readout (active if shifted either direction beyond buffer ±3SD; no single direction) at 10 µM; shares compounds with CHT inh;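 note: parental cells lack the transporter so any hit is non-specific; ratio is peak minus trough fluorescence over baseline after EC90 choline challenge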
Of the large screens only hits and unclear results are named; the others gave an inactive call (follow-up assays come after a bar, where shown).

CCC(=O)NCC(c1ccco1)N1CCN(c2ccc(OC)cc2)CC1 (stereo unspecified)	ALR inh inconclusive
O=[N+]([O-])c1cccc(S(=O)(=O)Nc2ccc(Cc3ccncc3)cc2)c1	CHT inh -6.1 | CHT inh conf 59% | HEK293 CHT ctr inactive
Cc1cc2c(ncn2Cc2ccccc2)c([N+](=O)[O-])c1C	CHT inh -5.3 | CHT inh conf 51% | HEK293 CHT ctr inactive
CCc1ccc(/C=N/NC(=O)c2cc(-c3ccncc3)nc3ccccc23)s1	none
O=C(Nc1cccc(C(=O)O)c1)/C(=C\c1ccc2c(c1)OCO2)NC(=O)c1ccccc1Cl	none (no result: ALR inh)
CCN(CC)C(=O)Cn1cc(C(=O)C2CC2)c2ccccc21	none
N=C1CCCN1CC(=O)c1ccc(Br)cc1	CHT inh -19.2 | CHT inh conf 1.5% | HEK293 CHT ctr inactive
COc1cc(C(CCN2CCCCC2)c2c(OC)cc(OC)c3c(-c4ccccc4)cc(=O)oc23)cc(OC)c1OC (stereo unspecified)	CHT inh -8.05 (no result: ALR inh) | CHT inh conf 44.2% | HEK293 CHT ctr inactive
Cc1ccc(NC(=O)CCNS(=O)(=O)c2ccc3c(c2)CCC(=O)N3)cc1C	none
Cn1c(C(=O)NCCCN2CCCCCC2)cc2c(=O)n(C)c3ccccc3c21	none (no result: AI-2 QS mod)
O=S(=O)(Nc1nc2ccccc2nc1NCc1ccco1)c1ccc(F)cc1	CHT inh -6.2 | CHT inh conf inactive | HEK293 CHT ctr inactive
CCCCN1C(=O)C(O)(CC(=O)c2ccco2)c2cc(Br)ccc21 (stereo unspecified)	CHT inh -5.6 | CHT inh conf inactive | HEK293 CHT ctr inactive
O=C(NCCCN1CCOCC1)c1ccc2c(=O)n(-c3ccc(F)c(Cl)c3)c(=S)[nH]c2c1	CHT inh -11 (no result: ALR inh) | CHT inh conf 21% | HEK293 CHT ctr inactive
Cc1cc(=O)oc2cc(OCC(=O)N3CCCC3)c(Cl)cc12	none (no result: CHT PAM, AI-2 QS mod, CHT inh)
COc1ccc(S(=O)(=O)N2CCN(CCc3ccccc3)CC2)c(OC)c1	CHT inh -5.5 | CHT inh conf 48% | HEK293 CHT ctr inactive
O=C(O)C1CCCN(C(=O)c2cccc3ccccc23)C1 (stereo unspecified)	none
Cc1cc(C)c(NC(=O)c2ccc(CN3CCc4ccccc4C3)cc2)c(C)c1	CHT inh -11 | CHT inh conf 18% | HEK293 CHT ctr inactive
Cc1ccc(Nc2nc3ccccc3nc2-n2nc(C)cc2C)cc1	none (no result: ALR inh)
Cc1ccc2cc3c(N)c4c(C)ccc(C)c4nc3nc2c1	none (no result: PREPL inh, CHT PAM, ALR inh, CHT inh)
CCN1CCN(c2nc(N(C)c3ccccc3)nc(N)c2[N+](=O)[O-])CC1	none
C=CCSc1nnc(Cc2cc(=O)[nH]c(=O)[nH]2)n1-c1cc(C)ccc1C	none
CC(C)c1ccc(NC2CCCN(C(=O)CCn3cnnn3)C2)cc1 (stereo unspecified)	none
O=C(Nc1ccccc1N1CCN(C(=O)c2ccccc2)CC1)c1ccc(Br)o1	none
Cc1ccccc1Oc1nc2c(C)cccn2c(=O)c1/C=C(\C#N)C(=O)NC1CCS(=O)(=O)C1 (stereo unspecified)	none
O=C(CCN1CCN(c2ccccc2F)CC1)Nc1cccc(F)c1	none
C/C(=N\N=C(N)N)c1ccc(Cl)c(Cl)c1	CHT inh -11.2 | CHT inh conf 18.7% | HEK293 CHT ctr inactive
Cc1sc2ncnc(NCc3cccs3)c2c1C	none
CCOC(=O)c1ccc(NC(=S)NNC(=O)C2(C)CC2(Cl)Cl)cc1 (stereo unspecified)	CHT inh -6.7 | CHT inh conf inactive | HEK293 CHT ctr inactive
COc1cc(/C=N/Nc2ccc(C(=O)O)cc2)cc(OC)c1OC	none
CCCOc1ccc(C(C)=O)cc1CC(C(=O)OCC)C(=O)OCC	CHT inh -5 | CHT inh conf inactive | HEK293 CHT ctr inactive
CCCCCN(C(=O)CSc1n[nH]c(-c2ccc(C)cc2)n1)c1c(N)n(CCCC)c(=O)[nH]c1=O	none

High-throughput results: PubChem BioAssay, several laboratories
